Source: PubChem BioAssay (National Center for Advancing Translational Sciences (NCATS))
KDM4E inh: JMJD2E (human) inhibition | JMJD2E catalytic domain, FDH-coupled NADH fluorescence (FDH is formaldehyde dehydrogenase) | B2RXH2 | AID 2147 | hit rate 1.6% among 230,000 | Potency, µM (highest dose often 57.1 µM), for the others: top-dose activity change, negative = inhibition, actives largely listed as inhibitors;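 note: potency is the fitted concentration of half-maximal effect; 0% = wells with enzyme and -100% = buffer wells without enzyme; nearly all actives have a fitted effect of over 50% in size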
Target sequence (B2RXH2 1-337 limits assumed): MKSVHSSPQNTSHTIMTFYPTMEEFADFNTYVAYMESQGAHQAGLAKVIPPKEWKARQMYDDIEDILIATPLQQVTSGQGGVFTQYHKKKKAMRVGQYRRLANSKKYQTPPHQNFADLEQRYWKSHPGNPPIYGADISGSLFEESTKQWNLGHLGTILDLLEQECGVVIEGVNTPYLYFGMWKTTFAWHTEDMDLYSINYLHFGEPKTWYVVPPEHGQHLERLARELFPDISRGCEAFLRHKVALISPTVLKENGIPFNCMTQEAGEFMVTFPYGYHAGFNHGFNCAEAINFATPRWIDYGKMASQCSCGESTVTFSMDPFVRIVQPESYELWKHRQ
PNC inhibitor: blocks assembly of the perinucleolar compartment; PC3M PTB-GFP, PNC prevalence imaging, 16 h; hits give low values; activity change (PNC), negative = inhibition, % at 10 µM; hit rate 3.1% among 140,000;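 active = readout at or below -70, meaning at least 70% loss of cells showing the perinucleolar compartment, a nuclear body marking cancer cells; inconclusive = readout between -30 and a set limit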;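 note: plate controls were DMSO wells for no effect and camptothecin positive control wells for full effect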
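Read-out is percentage of cells bearing a perinucleolar compartment, from automated 20x imaging of fixed, Hoechst-stained PC3M PTB-GFP cells. Cells were seeded 4 h, then exposed 16 h to compound (23 nl of library stock) in duplicate plates.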
ALDH1A1 block: blocks purified human ALDH1A1 activity | P00352 | Potency, µM (top dose mostly 75.3 µM), for the others: top-dose activity, negative = inhibition, usual class: inhibitors | AID 1030 | Purified ALDH1A1, NADH fluorescence, propionaldehyde substrate | hit rate 7.3% among 220,000;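 note: potency is the fitted concentration of half-maximal effect; plate controls were no enzyme wells and a reference inhibitor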
HPGD block: inhibitors of human 15-hydroxyprostaglandin dehydrogenase (HPGD); hit rate 4.3% among 150,000; purified HPGD, NADH fluorescence kinetic, PGE2 substrate; AID 894; Potency, µM, for the others: at the top dose activity change, negative = inhibition, actives largely listed as inhibitors; note: potency is the fitted concentration of half-maximal effect
Target sequence (P15428 whole entry, looked up): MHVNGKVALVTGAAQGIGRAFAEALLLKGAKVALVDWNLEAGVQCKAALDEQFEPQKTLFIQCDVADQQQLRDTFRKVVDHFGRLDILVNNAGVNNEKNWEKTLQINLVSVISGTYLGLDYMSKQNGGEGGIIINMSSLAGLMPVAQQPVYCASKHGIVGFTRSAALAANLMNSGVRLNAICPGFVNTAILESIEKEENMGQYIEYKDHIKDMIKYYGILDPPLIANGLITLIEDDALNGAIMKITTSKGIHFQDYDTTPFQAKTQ
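NADH formation kinetics: reaction with 30 uM PGE2 and 1 mM NAD+ (final), 20 nM enzyme, Tris-HCl pH 8 with Tween 20, after 15 min compound preincubation at room temperature. Fluorescence change, last versus first of five reads.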
Active calls of the source: *; ? = inconclusive; . = no result shown; [ ] = remark or other dose. Sampled rows, rich in hits. Any-hit rate of the full collection: about 11%. Unless noted, calls come from the whole dose curve; as a rule, active = well fitted inhibition curve with a large enough effect (not every such curve was filed as active); inconclusive = small, poorly fitted or top-dose-only effect, or another doubt; inactive = no such curve, though single readings can be large or run the other way. Unless noted, % is set by controls: 0 for no effect and ±100 for the full control effect.

SMILES	KDM4E inh	PNC inhibitor	ALDH1A1 block	HPGD block
CC(C)(C)C1=C[C@@H](CO)C[C@@H](CO)C1	2%	?	28µM*	-11%
Cc1ccc(C(=O)NCCSCc2ccc(Cl)cc2Cl)cc1[N+](=O)[O-]	5%	-12	?	?
CCCCCCn1nc(C(=O)Nc2nc3c(s2)CCCC3)c2ccccc2c1=O	6%	-21	-1%	-16%
NC(N)=NS(=O)(=O)c1ccc(NC(=S)NC(=O)c2ccccc2)cc1	-2%	.	.	.
C=C1C(=O)O[C@@H]2[C@H]1[C@@H](OC(=O)/C(C)=C/C)C/C(C)=C\C(=O)/C=C(\C)[C@@H]2O	-4%	.	.	.
COc1ccc(-c2nn(CCC#N)cc2/C=N/O)cc1OC	1%	.	18µM*	.
COc1cccc(Cn2cnc3c(NS(=O)(=O)c4cc(Cl)ccc4Cl)c(C)c(C)cc32)c1	-5%	11	1%	-23%
O=C(c1cccnc1)N1c2ccccc2Sc2ccccc21	-6%	.	4%	.
CCOC(=O)c1oc2ccccc2c1NC(=O)COc1cccc(OC)c1	5µM*	78	?	?
Cc1cc2cc(C(c3nnnn3Cc3ccccc3)N3CCc4ccccc43)c(=O)[nH]c2cc1C (centres undefined)	?	8	?	-16%
Cc1cc(NC(=O)CC23CC4CC(C2)CC(CC(=O)Nc2cc(C)on2)(C4)C3)no1	12%	-92*	?	-7%
COc1cccc(CN(C)C(=O)c2ccc3nccnc3c2)c1	-8%	23	2%	28µM*
N#C[C@H](Cc1ccc(O)cc1)c1ccc(O)cc1	1%	.	?	-8%
c1ccc(-c2cc3c(N4CCOCC4)ncnc3s2)cc1	?	-97*	?	?
Cc1ccc(N/N=C(\Cc2nc3ccccc3[nH]2)c2ccccc2)cc1	?	0	10µM*	?
Cc1ccc(N2C(=O)/C(=C/c3ccco3)SC2=S)cc1	-1%	6	-4%	-10%
Nc1cc(S(=O)(=O)O)ccc1O	.	.	?	-6%
O=C(COC(=O)COc1ccccc1[N+](=O)[O-])Nc1ccccc1Br	-1%	-2	18µM*	-18%
C[C@]12C[C@@](C)(C=C1/C=C/c1ccc(C(F)(F)F)cc1)C(=O)C[C@H]2c1ccc(C(F)(F)F)cc1	-2%	.	-8%	-1%
CC(C)C(c1nnnn1Cc1ccccc1)N1CCc2ccccc2C1 (centres undefined)	?	-13	10µM*	-16%
CCN1C(=S)SC(=O)C1=C1C=C(C)N(CCOC)C(C)=C1	-8%	-1	6.3µM*	-27%
Cc1cc(C(F)F)n2ncc(C(=O)NCc3ccc(F)cc3)c2n1	-12%	.	.	.
OCCCSCCO	.	.	7%[13.5 µM]	-2%
O=C(CSc1nnnn1C1CCCCC1)NCc1ccc2c(c1)OCO2	3%	15	14µM*	-2%
CC(C)C(=O)Nc1ccc(-c2nc3ccccc3c(=O)o2)cc1	-7%	.	-14%	.
SMILES	KDM4E inh	PNC inhibitor	ALDH1A1 block	HPGD block
CCc1nnc(NCC(=O)N2CCc3ccccc32)s1	0%	?	25µM*	-9%
CCN(CC)c1ccc(S(=O)(=O)N2CCOCC2)cc1NC(=O)CSc1n[nH]c(N)n1	2%	.	.	.
N#Cc1c(NC(=O)CSc2nnnn2C2CCCCC2)sc2c1CCCC2	0%	50	?	.
O=C(CCCn1c(=S)[nH]c2ccc(Br)cc2c1=O)NCC1CCCO1 (centres undefined)	0%	15	1.4µM*	7.1µM*
CN(C)c1ncc2ncc(=O)n(C3CC3)c2n1	.	.	-7%	.
O=C(Nc1ccccc1)N1CCC2(CC1)CCN(C(=O)c1ccco1)CC2	.	.	-5%	1%
Cc1ccc(C(=O)Nc2ccccc2N2CCOCC2)c(C)c1	.	.	13%	-7%
O=C(NC1CC1)C1CCCN1S(=O)(=O)c1ccc2ccccc2c1 (centres undefined)	14%	12	-5%	-8%
Cc1ccccc1C(C(=O)NC1CCCC1)N(C(=O)CNC(=O)c1ccco1)c1cccnc1 (centres undefined)	22%	.	13%	.
Oc1ccc(F)c2cccnc12	20µM*	.	17%	.
CC1CCCCN1C(=O)C1CC(c2ccc(F)cc2)=NO1 (centres undefined)	6%	?	0.32µM*	.
Cc1ccn2c(CNCC3OCCc4ccccc43)c(C(=O)N3CCCCCC3)nc2c1 (centres undefined)	-18%	.	?	.
CC(C)Sc1nc2c(c(=O)[nH]c(=O)n2C)n1Cc1ccc(Cl)cc1	-5%	-8	35µM*	?
Cc1[nH]n(-c2ccccc2)c(=S)c1C=Nc1cccc([N+](=O)[O-])c1	5.6µM*	-22	5.6µM*	8.9µM*
Cc1cc(=O)[nH]c(SCc2cccc(Br)c2)n1	-29%	12	-8%	14µM*
N#Cc1ccc(CN2CC[C@@]3(CCCN(C(=O)c4cnccn4)C3)C2)cc1	.	.	2%	-3%
COc1cccc(-c2ccc(SCC(=O)N3CCc4ccccc43)nn2)c1	-1%	1	20µM*	-22%
COCCn1c(=NC(=O)CSCC(=O)Nc2cc(C)on2)sc2cc(C(=O)OC)ccc21	?	-113*	?	-11%
O=C(c1cccc(F)c1)N1CCC2(CCCN(c3ccccc3)C2)CC1	.	.	-10%	-11%
COc1c(Cl)cc(-c2noc(C)c2C(=O)NCc2ccc3c(c2)OCO3)cc1Cl	-3%	10	0.71µM*	-6%
Cc1ccc(C(NC(=O)NCCCN2CCOCC2)=C(Cl)Cl)cc1F	-6%	-3	0.4µM*	-14%
COc1cccc(NC(=O)CSc2nnc(-c3ccoc3C)n2-c2ccccc2)c1	6%	-87*	?	-2%
O=C(O)COc1ccccc1C(Nc1cccnc1)c1cc(Cl)c2cccnc2c1O (centres undefined)	-4%	.	-4%	.
CCC(=O)N(Cc1ccco1)c1nc(C(=O)Nc2ccc(Cl)cc2)c(C)s1	?	29	22µM*	?
O=S1(=O)N=C2CCCCCN2C(c2ccc(F)cc2)N1 (centres undefined)	-7%	.	4%	.
CC(=O)N/C(=C\c1ccccc1)C(=O)OCC(=O)N(C)C1CCCCC1	4%	69	7%	-1%
O=C(NC(=S)Nc1cc(S(=O)(=O)N2CCOCC2)ccc1N1CCOCC1)c1ccco1	-9%	.	7%	.
O=C(CSc1nc2ccccc2nc1SCC(=O)N1CCOCC1)N1CCOCC1	3%	?	3%	-20%
O=C(CNc1ccc(Cl)cc1)c1ccc(Br)cc1	-1%	.	10µM*	.
CC(=O)N1CCN(c2ccc(NC(=O)c3ccccc3Br)cc2Cl)CC1	-8%	?	?	16µM*
